In PubChem BioAssay AID504462 (Sanford-Burnham Center for Chemical Genomics, 2011):
The whole screen tested about 340,000 compounds, of which about 1,700 (0.5%) were called active. No stated cut-off is given here; in the data, active means inhibition above about 40%; inactive means the rest. What follows is part of a selection rich in actives, with near analogues and random picks from the rest.

The molecules below were run against Cysteine protease ATG4B (Homo sapiens) (UniProt Q9Y4P1) (assay: ATG4B protease inhibitors, primary screen, biochemical, fluorescence, uHTS (AID 504462)). Conditions: ATG4B cleavage of LC3-PLA2, NBD-HPC fluorescence, 1 h; at 8.33 µM; active compounds read high.
Sequence of Cysteine protease ATG4B (Homo sapiens) (Q9Y4P1 whole entry, looked up): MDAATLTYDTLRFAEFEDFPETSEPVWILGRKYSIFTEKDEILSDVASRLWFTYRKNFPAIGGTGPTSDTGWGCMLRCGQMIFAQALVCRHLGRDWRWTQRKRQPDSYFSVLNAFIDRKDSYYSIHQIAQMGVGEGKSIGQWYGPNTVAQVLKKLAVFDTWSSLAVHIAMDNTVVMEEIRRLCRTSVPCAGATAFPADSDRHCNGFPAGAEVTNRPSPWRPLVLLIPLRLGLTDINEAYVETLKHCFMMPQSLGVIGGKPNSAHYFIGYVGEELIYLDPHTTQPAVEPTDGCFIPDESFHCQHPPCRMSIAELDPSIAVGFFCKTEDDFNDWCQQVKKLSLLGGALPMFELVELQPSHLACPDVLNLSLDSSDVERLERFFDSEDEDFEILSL

With `Cn1c2c(c(=O)n(C)c1=O)C(c1ccc(O)cc1)Nc1ccccc1O2` (stereo unspecified) as the molecule, how does the inhibition read?
Its inhibition is -5.48% (inactive).

How did the inhibition turn out when `O=C1c2ccccc2C(=O)N1CCCc1nc(-c2ccccc2)no1` was run?
The inhibition was 3.08% (inactive).

For `O=C1N=C(N2CCc3ccccc3C2)S/C1=C\c1ccc(O)cc1`, which inhibition is on record?
The inhibition was 67.7% (active).

Which inhibition does the source give for `CC1(C)Cc2cccc(OCC(=O)Nc3nccs3)c2O1` here?
Its inhibition is -9.2% (inactive).

Which inhibition does the source give for `CCOC(=O)C1=C(C)N(C[C@@H]2CC[C@@H](Cc3ccc(-c4ccccc4)cc3)O2)C(=O)NC1c1ccc([N+](=O)[O-])cc1` (stereo partly specified) here?
Its inhibition is 1.26% (inactive).

How did the inhibition turn out when `CCS(=O)(=O)C1=NSC2=NC(=O)/C(=C\c3ccc(OS(=O)(=O)c4ccccc4)cc3)C(=N)N21` was run?
The inhibition was 43.1% (active).

`CCOC(=O)c1ccc(-n2c(CCC(=O)O)ccc2-c2ccccc2)cc1` was tested. Which inhibition did it give?
The inhibition was 9.28% (inactive).

`Clc1ccccc1CSc1nnc(-c2ccco2)c(-c2ccco2)n1` was tested. Which inhibition did it give?
Its inhibition is 54.2% (active).

`CCOc1ccc(NC(=O)CSc2nc3c(c(=O)n2-c2ccccc2OC)SCC3)cc1` was tested. Which inhibition did it give?
Its inhibition is -6.73% (inactive).

Which inhibition does the source give for `CC(C)Cc1ccc(C(C)C(=N)N)cc1` (stereo unspecified) here?
The inhibition was 8.66% (inactive).

With `CCN(CC)C(=O)c1sc2nc(-c3ccccc3)ccc2c1N` as the molecule, how does the inhibition read?
The inhibition was -13.8% (inactive).

Which inhibition does the source give for `Cc1ccc(C(=O)Nc2c(C#N)c(C)c(C)n2Cc2ccccc2)cc1` here?
The inhibition was 15.5% (inactive).

How did the inhibition turn out when `N#Cc1ccc(Oc2cc(C(F)(F)F)nc(-c3ccccn3)n2)cc1` was run?
Its inhibition is -10.2% (inactive).

Which inhibition does the source give for `Cc1cccc(C)c1N1C(=O)CN(Cc2ccccc2)C1=S` here?
The inhibition was 82.4% (active).

How did the inhibition turn out when `C#CCOCCOCCOCCNc1nc(N2CCN(C(=O)CCCCCCCCCCNC(=O)[C@H]([C@@H](C)CC)n3cc(CCCCN=C(N)N)nn3)CC2)nc(N2CCN(C(=O)CCCCCCCCCCNC(=O)[C@H](CO)n3cc(CCCSC)nn3)CC2)n1` was run?
The inhibition was 41.9% (active).

For `Cc1ccc(-c2ccc(=O)n(Cc3ccc(F)cc3Cl)n2)cc1`, which inhibition is on record?
Its inhibition is 17.9% (inactive).

Which inhibition does the source give for `CCOC(=O)CCCNC(=O)COC(=O)c1cc(Br)c(Br)s1` here?
Its inhibition is -7.58% (inactive).

Which inhibition does the source give for `O=C(CSc1nnnn1C1CCCC1)Nc1ccc2c(c1)OCCO2` here?
The inhibition was -5.58% (inactive).

For `C=CCN1C=C2C(=O)C(C)(OC(=O)CCc3ccccc3)C(=O)C=C2C=C1c1ccc(C#N)cc1` (stereo unspecified), which inhibition is on record?
Its inhibition is -3.06% (inactive).

With `Cn1nc(C(C)(C)C)c(NC(=O)c2sccc2Cl)c1C(C)(C)C` as the molecule, how does the inhibition read?
Its inhibition is 8.72% (inactive).

How did the inhibition turn out when `CS(=O)(=O)C1=NN2C(=N)/C(=C\c3ccc(OCCOc4ccccc4)cc3)C(=O)N=C2S1` was run?
The inhibition was -1.7% (inactive).

For `COc1ccc(C(CNCC(=O)Nc2ccccc2F)N(C)C)cc1` (stereo unspecified), which inhibition is on record?
Its inhibition is 9.81% (inactive).

Which inhibition does the source give for `Fc1ccccc1CNC(=S)Nc1ccc(Cl)cc1` here?
Its inhibition is 23.2% (inactive).

For `CCN1C[C@@H]2[C@@H]3C(=O)N(Cc4ccccc4)C(=O)[C@@H]3[C@](C)(C1=O)N2C(=O)c1ccc(C(C)(C)C)cc1`, which inhibition is on record?
Its inhibition is -18.2% (inactive).

For `CCc1ccc2c(c1)C1(NN=C(c3ccccc3)S1)C(=O)N2` (stereo unspecified), which inhibition is on record?
The inhibition was 12.8% (inactive).

For `O=C(Nc1ccccc1Cl)N1CCN(c2ccc3nncn3n2)CC1`, which inhibition is on record?
The inhibition was -9.87% (inactive).

For `Cc1cccc(NC(=S)NCCc2ccc(Cl)cc2)c1C`, which inhibition is on record?
Its inhibition is 48.4% (active).

For `CC(=O)c1c(C)n(-c2ccc(C)cc2)c2ccc(O)cc12`, which inhibition is on record?
Its inhibition is -0.19% (inactive).

How did the inhibition turn out when `CCOc1cc(/C=C2\SC(N3CCCCC3)=NC2=O)ccc1O` was run?
Its inhibition is -6.5% (inactive).

For `COc1ccc(NS(=O)(=O)c2cc(NC(=O)COc3ccccc3F)ccc2OC)cc1`, which inhibition is on record?
The inhibition was -14.9% (inactive).

How did the inhibition turn out when `CCCn1c(C)cc(-c2csc(NC(=O)CCc3nc4ccccc4c(=O)[nH]3)n2)c1C` was run?
The inhibition was -1.22% (inactive).
